Screening data (PubChem)
CYP2C9 inh: human CYP2C9 inhibition | P11712 | hit rate 20% among 96,000 | CYP2C9 Supersomes, luciferin-H conversion, luminescence | AID 777 | inhibition, % at 5 µM;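 active = blocking of liver enzyme CYP2C9 beyond about 50% at 5 µM, limit read from the data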
Target sequence (P11712 whole entry, looked up): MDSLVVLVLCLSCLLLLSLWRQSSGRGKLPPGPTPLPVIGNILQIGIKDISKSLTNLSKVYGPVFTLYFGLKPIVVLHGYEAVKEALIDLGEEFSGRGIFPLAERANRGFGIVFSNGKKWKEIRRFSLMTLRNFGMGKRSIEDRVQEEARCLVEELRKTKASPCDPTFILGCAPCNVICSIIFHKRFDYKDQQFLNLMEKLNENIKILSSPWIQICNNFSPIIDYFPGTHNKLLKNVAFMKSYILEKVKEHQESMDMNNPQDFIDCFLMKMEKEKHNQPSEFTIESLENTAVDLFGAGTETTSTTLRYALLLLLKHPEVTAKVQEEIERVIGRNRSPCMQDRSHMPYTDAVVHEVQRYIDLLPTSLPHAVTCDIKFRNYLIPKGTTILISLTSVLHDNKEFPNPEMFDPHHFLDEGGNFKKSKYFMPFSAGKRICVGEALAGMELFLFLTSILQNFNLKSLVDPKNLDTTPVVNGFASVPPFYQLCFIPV
CYP2C9 activ: increases human cytochrome P450 2C9 activity. recombinant CYP2C9, luciferin-H conversion, luminescence; hits give high values; factor 1 = untreated enzyme, 0 = blocked. hit rate 1.4% among 96,000. activation factor at 5 µM. P11712;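 active = activation factor of 2 or more for CYP2C9 at a 5 µM dose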;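 also: 0 = sulfaphenazole-blocked wells and 1 = vehicle-only wells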
CYP2C19 inhib: blocks human cytochrome P450 2C19. inhibition, % at 5 µM. hit rate 21% among 96,000. CYP2C19 Supersomes, luciferin-H EGE luminescence, 30 min. AID 778. P33261;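 active = CYP2C19 inhibition above a set limit at 5 µM in the primary screen, cut at about 50% in these data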;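 also: plate controls were negative control wells for no effect and 2.5 mM tranylcypromine positive control for full effect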
CYP2C19 activ: increases human CYP2C19 enzyme activity; AID 1025; P33261; activation factor at 5 µM; 96,000 tested, under 10 active; recombinant CYP2C19, luciferin-H EGE luminescence; hits give high values; 0 = fully inhibited enzyme, 1 = untreated enzyme;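 active = activation factor of at least 2 at 5 µM in the primary screen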;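 also: 0 = wells with 2.5 mM tranylcypromine and 1 = vehicle-only wells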
Measles CPE: protection of cells from measles virus | Measles virus-infected cells, CPE protection, absorbance | protection (pct of control), % at 4 µM | hit rate 1.5% among 140,000 | AID 841; in the data active = protection mostly above about 24%, no sharp cut-off; inactive = mostly below about 26%
Active calls of the source: *; / = no result given. Only some compounds are listed: those with a hit (about 22% of all), similar ones and a draw of the others.

SMILES	CYP2C9 inh	CYP2C9 activ	CYP2C19 inhib	CYP2C19 activ	Measles CPE
Cc1cc(Br)ccc1OCC(=O)N(Cc1nc(-c2ccccc2)no1)C(C)C	38.4	0.6	27.6	0.7	8.0
C=CCn1c(SCC(O)Cn2c3ccccc3c3ccccc32)nnc1-c1ccco1 (configuration not stated)	90.1*	0.1	97.7*	0	7.7
O=S(=O)(c1cc(Cl)ccc1Cl)n1nnc2ccccc21	-11.0	1.1	-3.4	1	6.6
CCCc1nc2ccccc2c(C(=O)OC2CCOC2=O)c1CC (configuration not stated)	65.1*	0.3	53.1*	0.5	10.6
CC1=CC(C)(C)Nc2ccc(OC(=O)C(C)N3C(=O)c4ccccc4C3=O)cc21 (configuration not stated)	87.4*	0.1	35.6	0.6	-0.5
CC(C)Cn1c(SCC(=O)NCc2ccc(Cl)cc2)nnc1-c1cccc(S(=O)(=O)N2CCOCC2)c1	60.8*	0.4	18.7	0.8	6.8
CCN(CC)S(=O)(=O)c1ccc(S(=O)(=O)Nc2cc3c(cc2C(C)=O)OCO3)cc1	97.3*	0	51.5*	0.5	9.0
COc1ccc(NC(=O)c2nnn(Cc3ccc(SC)cc3)c2N)c(OC)c1	-147.3	2.5*	4.9	1	3.5
Cc1ccc(Nc2nnc(-c3ccc(N4CCOCC4)c([N+](=O)[O-])c3)c3ccccc23)cc1	/	/	/	/	34.9*
CC1CCCCC1NC(=O)c1ccc(S(=O)(=O)N2CCCC2)cc1 (configuration not stated)	20.1	0.8	6.2	0.9	9.2
CCOC(=O)c1ccc(NS(=O)(=O)c2ccc3c(c2)CCCN3C(C)=O)cc1	72.5*	0.3	11.4	0.9	10.1
CC(C)Sc1nc2sc(-c3ccccc3)cc2c(=O)n1N	32.3	0.7	27.3	0.7	4.5
O=S(=O)(Cc1ccccc1Cl)N1CCN(Cc2ccc3c(c2)OCO3)CC1	-7.6	1.1	93.6*	0.1	26.5
O=C(CCN1C(=O)C2CCCCC2C1=O)NNC(=O)c1cccc(Cl)c1 (configuration not stated)	/	/	/	/	8.2
c1csc(-c2nn3c(-c4ccncc4)nnc3s2)c1	31.5	0.7	36.0	0.6	/
COc1cc2c3c(c1OC)C1(C=CC(=O)C=C1)CC3N(C(=O)c1ccccc1)CC2 (configuration not stated)	86.4*	0.1	13.8	0.9	24.3
COc1ccc(-c2cn3cccnc3n2)cc1NC(=O)CC(C)C	15.5	0.8	6.8	0.9	1.8
CCn1cc(CN(C)S(=O)(=O)c2ccc3ccccc3c2)c(C)n1	/	/	/	/	20.7
O=C(C1CCN(S(=O)(=O)c2cccc3nsnc23)CC1)N1CCn2c1nc1ccccc12	-11.0	1.1	49.9	0.5	0.1
O=C(COc1ccc(S(=O)(=O)N2CCCC2)cc1Cl)NC1CC1	4.7	1	1.0	1	8.0
NC(=O)N1OCC2COc3ccc4ccccc4c3C21 (configuration not stated)	-108.0	2.1*	4.7	1	6.5
Cc1cc(NC(=O)Cn2nnc3sc4c(c3c2=O)CCCC4)no1	20.8	0.8	5.8	0.9	5.0
CCN(CC)S(=O)(=O)c1ccc(NC(=O)C2CCCO2)cc1 (configuration not stated)	20.9	0.8	8.9	0.9	4.1
COc1ccc(C2OC(=O)CC2C(=O)N2CCN(c3cc(Cl)ccc3C)CC2)cc1OC (configuration not stated)	85.0*	0.2	72.6*	0.3	23.4
CCCOc1ccc(NC(=O)C(=O)NCCCn2ccnc2)cc1	/	/	/	/	5.7
SMILES	CYP2C9 inh	CYP2C9 activ	CYP2C19 inhib	CYP2C19 activ	Measles CPE
Fc1cccc(Cn2ccc(-c3ccc4c(c3)OCO4)n2)c1	85.7*	0.1	94.8*	0.1	3.7
Cc1cccc(NC(=S)NCc2ccc3c(c2)OCO3)c1C	/	/	/	/	6.3
CC1=CCC(C(=O)O)(C(=O)N/N=C/c2cccs2)C(c2ccc([N+](=O)[O-])cc2)C1 (configuration not stated)	20.5	0.8	1.8	1	4.6
CCn1c(SCC(=O)Nc2nc3ccccc3s2)nc2c(c1=O)SC(C)C2 (configuration not stated)	98.4*	0	96.7*	0	0.8
CCCCn1c(NC(C)=O)c(C#N)c2nc3ccccc3nc21	13.7	0.9	10.7	0.9	1.9
Cn1c(SCC(=O)NCCc2ccccc2)nnc1-c1ccncc1	3.8	1	14.0	0.9	2.4
Cc1cc(F)ccc1S(=O)(=O)Nc1c(C)n(C)n(-c2ccccc2)c1=O	50.4*	0.5	90.9*	0.1	8.4
CCc1c(C)c2cc(Cl)c(O)c(CN(CC)CC)c2oc1=O	0.8	1	19.5	0.8	8.5
Cc1nccn1CCc1n[nH]c(=S)n1Cc1ccccc1	2.2	1	8.1	0.9	5.8
O=C(N/N=C/C=C/c1ccccc1)c1cnccn1	-8.0	1.1	-2.0	1	4.2
